Compounds without any hit were thinned out: in the full panel of roughly 83,000, 20% have a hit.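 Negative percent growth values reflect cell death: -40 means 40% of the cells present at the start died, and -100 means all died.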 Calls of active or inactive are those of the source. How the source made its calls: active means growth percent below 10; inactive means the rest.

In the assay the test system is HL-60(TB) leukemia. As to the kind of experiment: NCI-60 one-dose screen, 48 h (100 = growth as untreated, 0 = no growth, -100 = all killed). As to conditions: 10 µM unless noted.
On to `CSc1nc(C)c([N+](=O)[O-])c(N)n1`, for which the growth is 90.2% (inactive).
Under `COc1cc(-c2ccc(-c3ccc(C(=N)N)cc3)s2)cc(OC)c1OC` stands 3.15% (active); under `O=C(/C=C/c1ccccc1)c1ccc(Nc2nc(Nc3ccc(F)cc3)nc(Nc3ccc(Cl)cc3)n2)cc1`, 43.9% (inactive); under `COC(=O)[C@]12CCC(C)(C)C[C@H]1[C@H]1C(=O)C[C@@H]3[C@@]4(C)c5c([nH]c6ccccc6c5=O)C(C)(C)[C@@H]4CC[C@@]3(C)[C@]1(C)CC2`, 21.8% (inactive).
Under `COC1CCC(N2C(=O)CNc3ncc(-c4ccc(C(C)(C)O)nc4)nc32)CC1` (centres undefined) stands 11.2% (inactive); under `O=S(=O)(/N=c1/n(-c2ccccc2)nc2n1CCN2C1=NCCN1)c1ccc(-c2ccccc2)cc1`, 136% (inactive); under `COc1cc(C(=O)Nc2ccc(N(C)C)cc2)cc(OC)c1OC`, 95.8% (inactive).
In the case of `CCc1nn(Cc2ccccc2)c2nc(C)c(CCc3ccccc3)c(Cl)c12`, the growth was 82.7% (inactive).
Under `COc1ccc(/C=C/C(=O)NCC(C)O)cc1` (centres undefined) stands 109% (inactive); under `COc1ccc(C2=Nc3c/c(=C\c4c(O)[nH]c5cc(Cl)ccc45)ccc3=N2)cc1`, 12.4% (inactive).
Under `COc1ccc2nc3cc(Cl)ccc3c(N3CCN(c4nccc(Nc5ccccc5)n4)CC3)c2c1` stands 73.8% (inactive); under `O=C1Nc2ccc(Br)cc2/C1=N\N=C/c1cn(Cc2ccccc2)c2ccccc12`, 84.4% (inactive); under `C1CCc2onc(-c3noc4c3CCCCC4)c2CC1`, 102% (inactive).
The same measure for `Nn1c(=O)c(=O)[nH]c2c(cnn2-c2ccccc2)c1=O`: 98.6% (inactive).

(Values after PubChem BioAssay (NCI).)
